HPGD block – qHTS Assay for Inhibitors of HPGD (15-Hydroxyprostaglandin Dehydrogenase) | Potency, µM, without a hit: top-dose activity change, negative = inhibition, usual class: inhibitors | purified HPGD, NADH fluorescence kinetic, PGE2 substrate | 4.3% of 150,000 active | AID 894, 2007; active = well fitted inhibition curve with a large enough effect, not every such curve was filed as active; inconclusive = small, poorly fitted or top-dose-only effect, or another doubt; inactive = no such curve, though single readings can be large or run the other way
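NADH formation kinetics: reaction with 30 uM PGE2 and 1 mM NAD+ (final), 20 nM enzyme, Tris-HCl pH 8 with Tween 20, after 15 min compound preincubation at room temperature. Fluorescence change, last versus first of five reads.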
ALDH1A1 inh – qHTS Assay for Inhibitors of Aldehyde Dehydrogenase 1 (ALDH1A1) | Purified ALDH1A1, NADH fluorescence, propionaldehyde substrate | 7.3% of 220,000 active | AID 1030, 2008 | Potency, µM (doses to about 75.3 µM), without a hit: top-dose activity, negative = inhibition, actives largely listed as inhibitors | Aldehyde dehydrogenase 1A1 (Homo sapiens), P00352; active = well fitted inhibition curve with a large enough effect, not every such curve was filed as active; inconclusive = small, poorly fitted or top-dose-only effect, or another doubt; inactive = no such curve, though single readings can be large or run the other way;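 note: plate controls were no enzyme wells and a reference inhibitor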
Target sequence (P00352 whole entry, looked up): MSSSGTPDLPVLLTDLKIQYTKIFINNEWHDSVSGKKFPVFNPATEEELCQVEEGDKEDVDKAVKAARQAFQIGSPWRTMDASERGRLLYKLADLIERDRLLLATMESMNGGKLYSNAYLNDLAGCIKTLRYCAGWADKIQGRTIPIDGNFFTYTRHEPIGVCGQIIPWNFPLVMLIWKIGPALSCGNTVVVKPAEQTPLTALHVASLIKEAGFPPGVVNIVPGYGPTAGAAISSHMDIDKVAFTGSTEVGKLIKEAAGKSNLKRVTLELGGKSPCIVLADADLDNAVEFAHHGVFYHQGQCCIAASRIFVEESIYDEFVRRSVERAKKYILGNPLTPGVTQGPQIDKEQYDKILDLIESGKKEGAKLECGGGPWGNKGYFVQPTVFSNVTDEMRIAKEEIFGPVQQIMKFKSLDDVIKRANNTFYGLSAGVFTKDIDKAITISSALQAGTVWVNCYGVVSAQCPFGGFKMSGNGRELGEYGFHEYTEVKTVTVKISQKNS
KDM4E inh – qHTS Assay for Inhibitors of Human Jumonji Domain Containing 2E (JMJD2E); Lysine-specific demethylase 4E (Homo sapiens), B2RXH2; JMJD2E catalytic domain, FDH-coupled NADH fluorescence (FDH is formaldehyde dehydrogenase); Potency, µM (doses to about 57.1 µM), for the others: at the highest dose activity change, negative = inhibition, hits mostly inhibitors; 1.6% of 230,000 active; active = well fitted inhibition curve with a large enough effect, not every such curve was filed as active; inconclusive = small, poorly fitted or top-dose-only effect, or another doubt; inactive = no such curve, though single readings can be large or run the other way;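 note: 0% = wells with enzyme and -100% = buffer wells without enzyme; nearly all actives have a fitted effect of over 50% in size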
Tau fibril ThT – qHTS for Inhibitors of Tau Fibril Formation, Thioflavin T Binding; 2.1% of 270,000 active; Potency, µM (series often up to 57.4 µM), for inactives: at the highest dose activity, negative = inhibition, usual class: inhibitors; recombinant tau K18 P301L, heparin-induced fibrillization, ThT fluorescence; AID 1460, 2008; Microtubule-associated protein tau (Homo sapiens), P10636; note: nearly all actives have a fitted effect of over 55% in size
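Tau K18 P301L fragment (15 uM unlabeled plus 0.24 uM Alexa 594-labeled) in 100 mM sodium acetate pH 7 with compound, fibrillization induced by 20 uM heparin for 6 hr at 37 C. Thioflavin T (30 uM) added, fluorescence read after 1 hr (ex 450, em 510 nm).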
Tau fluor cs – Counterscreen qHTS for Inhibitors of Tau Fibril Formation, Fluorescence Polarization | tau K18 P301L (four-repeat tau fragment) Alexa594 fluorescence, heparin fibrillization | Potency, µM (highest dose often 57.7 µM), for the others: top-dose activity change, negative = decrease | 0.93% of 280,000 active; note: nearly all actives have a fitted effect of over 55% in size
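Human K18 P301L tau (15 uM unlabeled plus 0.24 uM Alexa 594-labeled, final) in 100 mM sodium acetate pH 7 was mixed with compound and 20 uM heparin and incubated 6 hr at 37 C.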
Tau fibril FP – qHTS for Inhibitors of Tau Fibril Formation, Fluorescence Polarization | Microtubule-associated protein tau (Homo sapiens), P10636 | K18 P301L tau heparin fibrillization, Alexa594 FP, 6 h | Potency, µM (top dose mostly 57.7 µM), for the others: top-dose activity, negative = inhibition, hits mostly inhibitors | 0.39% of 280,000 active; note: nearly all actives have a fitted effect of over 55% in size
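Quantitative HTS format: compounds meet 15 uM recombinant K18 P301L tau and Alexa 594-tau tracer in 100 mM sodium acetate pH 7; 20 uM heparin triggers fibrillization at 37 C over 6 hr; FP gives the signal.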
* hit, by the source's call; ? = inconclusive; · = no result shown; [ ] = dose if it differs, or a comment. Compounds with a hit are over-represented: about 9.9% of the library has one in this group of screens. Unless noted, calls come from the whole dose curve; as a rule, active = well fitted curve in the direction sought with a large enough effect; inconclusive = small, poorly fitted or top-dose-only effect, or another doubt; inactive = no such curve, though single readings can be large; an effect the other way counts as inactive or inconclusive. Unless noted, % is set by controls: 0 for no effect and ±100 for the full control effect; potency is the fitted concentration of half-maximal effect.

SMILES | HPGD block | ALDH1A1 inh | KDM4E inh | Tau fibril ThT | Tau fluor cs | Tau fibril FP
CC1=NN(c2ccccc2)C(=O)/C1=C\c1ccc(Br)s1 | 28.2µM* | 7.94µM* | 3.16µM* | 12.6µM* | ? | -0.6%
COc1ccccc1NC(=S)N1CCC(C(=O)c2ccc(F)cc2)CC1 | · | 4.5% | 8.9% | -15.9% | -17.4% | -6.2%
O=C(NNC(=S)NC(=O)c1cccnc1)c1ccc(Cl)cc1 | -4.1% | ? | 3.9% | -16.8% | -6.8% | 3.4%
CC(=O)OCC1OC(C#Cc2ccc(C)cc2C)C=CC1OC(C)=O (stereo not given) | · | ? | · | ? | -13.3%[11.6 µM] | -10.6%[11.6 µM]
COc1cc(OC)cc(C(=O)NC2CCN(Cc3nnnn3Cc3cccs3)CC2)c1 | 0.4% | 12.6µM* | -6.7% | -6.2% | -12.9% | 9.5%
Cc1ccc(-c2nnc(N3CCN(C(=O)Cn4c(=O)n(C)c5ccccc54)CC3)c3ccccc23)cc1 | -9.5% | ? | -3.9% | -14.3% | -12.8% | -0.5%
N#Cc1c(NC(=S)NC(=O)c2ccccc2)sc2c1CCN(CCc1ccccc1)C2 | -18.1% | 17.8µM* | ? | ? | -18.2% | -2.7%
COc1ccc(C(=O)NCCn2cc(SCC(=O)Nc3ccc(F)cc3)c3ccccc32)cc1 | · | · | · | ? | 14.1µM*[quencher] | ?
Cc1ccc(C(=O)O)cc1-c1ccc(/C=C2/NC(=O)N(c3ccccc3)C2=O)o1 | ? | ? | ? | 28.2µM* | -26.7% | -14.2%
COc1ccccc1NCC(=O)N/N=C/c1cccnc1 | -21.2% | ? | 6.1% | 0.8% | -9.2% | 10.6%
CCOC(=O)c1c(-c2ccc(C)o2)csc1NC(=O)CSc1nnc(C)s1 | ? | ? | 6.5% | ? | -18.0% | -11.1%
CC(C)NC(=O)N1CCC2(CC1)CCN(C(=O)c1cccc(F)c1)CC2 | -15.3% | 3.1% | · | · | · | ·
O=S(=O)(c1ccc2ncn(O)c2c1)N1CCOCC1 | · | -10.5% | -10.2% | 6.0% | 0.7% | 5.0%
Cc1cc(C)n2nc(CNC(=O)c3ccccc3Cl)nc2n1 | · | · | · | 10.8% | 9.0% | 2.5%
COc1ccc2ccccc2c1C1CC(=O)N2CN(Cc3ccco3)CSC2=C1C#N (stereo not given) | 7.94µM* | 22.4µM* | -10.6% | ? | -23.1% | ?
C[Si](C)(c1ccc(C(=O)O)cc1)c1ccc(C(=O)O)cc1 | 0.199µM* | 14.0%[13.5 µM] | · | · | · | ·
CC(C)c1ccc(C(=O)NC(=S)NCc2cccnc2)cc1 | -12.9% | 28.2µM* | -3.5% | -14.1% | -12.5% | 9.0%
COc1cccc(C(=O)CN(C(=O)c2ccc(Cl)cc2Cl)N2C(=O)c3ccccc3C2=O)c1 | -14.7% | 15.8µM* | 3.0% | -2.7% | -5.0% | -2.5%
COc1ccc(N(C)C(=O)c2nn(-c3ccc(C)cc3)c(=O)n(C)c2=O)c(OC)c1 | · | · | · | 2.7% | 0.2% | ?
CCC1CCC(NC(=O)Nc2cccc(OC)c2)CC1 (stereo not given) | · | 6.9% | -5.1% | -10.4% | ? | -17.4%
CCOC(=O)Cn1nc(C)c(NC(=O)COc2ccc(Cl)cc2C)c1C | · | · | · | -2.7% | -8.4% | ?
CCOC(=O)c1c(-n2c(C)cc(C=O)c2C)sc2c1CCCC2 | 0.0% | ? | -0.5% | -20.3% | -15.3% | 8.6%
O=c1c2ccccc2nc(-c2ccc(Cl)cc2)n1CCCCOc1ccc(F)cc1 | · | · | · | 2.3% | -2.7% | -4.5%
